52 compounds from ChEMBL document CHEMBL3988442, “University of Dundee, Small-Polar-MMV Screening Library” (2021) can be followed below.

Hit rate of the full screen: of about 69,000 compounds, about 1,000 (1.4%) showed an effect of 50% or more. Only a selection was taken, and strong results are over-represented in it overall.

The test system of this experiment is Leishmania donovani. Nature of the experiment: Leishmania intramacrophage assay. The class given is functional, organism-based. Set-up: scale not given: in the data most compounds retested in dose-response had high values.

As for `Cl.c1cc(CC2CCCNC2)nc(NCCc2cnccn2)c1` (configuration not stated), the “Percent Effect” value (30.3 µM, […]) came to 2.895%.

In the case of `FC1(F)CCN(Cc2cccnc2)CC12CCN(c1ccccn1)C2.O=C(O)C(F)(F)F.O=C(O)C(F)(F)F.O=C(O)C(F)(F)F` (configuration not stated), the “Percent Effect” value (30 µM, 30.03 µM) was found to be 38.27%.

For the compound `COc1cccc(CN(C)C(=O)c2ccc(NC(C)=O)s2)c1OC`, under “30.3 µM, […]”, the “Percent Effect” value is 52.82%.

For the compound `Cc1cc(C)n(CC2CCCCN2CC(=O)N(C)Cc2ccco2)n1` (configuration not stated), the “Percent Effect” value (30.3 µM, […]) is -27.36%. Still for that read-out and setting: under `CC(c1ccco1)N(C(=O)Cn1nc2n(c1=O)CCCCC2)C1CC1` (configuration not stated) stands -5.38%. In the case of `COCCNc1nc(C2CCCC2)nc2c1CCNCC2`, the “Percent Effect” value (30 µM, 30.03 µM) is 63.78%. For the compound `Cc1[nH]c2ccc(C#N)cc2c1CCNc1ncnc2c1CCNCC2`, under “30.3 µM, […]”, the “Percent Effect” value was determined as 16.81%. On to `CCN(CC)C(=O)c1ccn(COc2ccccc2)n1`, for which the “Percent Effect” value (30 µM, 30.03 µM) amounted to 25.56%. `CN[C@@H](CO)C(=O)NCc1cc2n(n1)CCCN(C1CCCCC1)C2`: the “Percent Effect” value (30.3 µM, […]) turned out to be 3.405%. Still for that read-out and setting: under `CC[C@@H]1N(Cc2ccoc2)CCC[C@]12CCC(=O)N2CCOC.O=C(O)C(F)(F)F` stands -8.415%. On to `CCc1cc(N2CCC(NCCc3ccccc3F)CC2)nc(C)n1`, for which, under “30.3 µM, […]”, the “Percent Effect” value is recorded as 63.92%. On the same count and under the same terms, as for `CC(C)c1noc(C2CCN(S(=O)(=O)c3cccs3)CC2)n1`, the figure is -2.602%; as for `COc1cccc(CCC(=O)N2CCC[C@@H](N)[C@@H]2c2ccccc2F)c1.Cl`, 36.93%.

Take `Nc1nnc(CCNC(=O)c2cccc(C3CCCNC3)c2)s1` (configuration not stated): the “Percent Effect” value (30.3 µM, […]) turned out to be 5.236%.

For `CNC(=O)C1Cc2ccccc2CN1CCC#N` (configuration not stated), under “30.3 µM, […]”, the “Percent Effect” value is 1.919%. With `O=C1CCCc2[nH]c(=O)c(C(=O)N3CCc4ccccc4C3)cc21`, under “30.3 µM, […]”, the “Percent Effect” value stood at 0.8668%. Same read-out and setting: under `COc1ccc(C)cc1NC(=O)Nc1cnc(N2CCOCC2)nc1` stands -26.13%. Still for that read-out and setting: as for `CC(C)COc1cccc(-c2nc3c([nH]2)CCNC3)c1`, the figure is 95.75%. Same read-out and setting: under `CC(=O)N1CCC(c2cncc(N3CCC(O)C3)n2)CC1` (configuration not stated) stands 8.685%; under `O=C(c1csc(-c2ccc(C(F)(F)F)cc2)n1)N1CCCNCC1`, 53.12%.

Consider `CN1CCC(c2nnc3ccc(C(=O)N4CCCCC4)cn23)C1.O=C(O)C(F)(F)F` (configuration not stated), for which, under “30.3 µM, […]”, the “Percent Effect” value is given as 20.31%. Still for that read-out and setting: under `CCC(Nc1nc(C)nc2onc(C)c12)c1cccs1` (configuration not stated) stands 50.11%; under `COc1ccc(C(CNS(=O)(=O)c2cn(C)nc2C)N2CCCC2)cc1.Cl` (configuration not stated), 23.75%. Same read-out and setting: as for `COc1ccc(CN2C[C@@H](CN(C)CCO)[C@@H](CO)C2)cc1Cl`, the figure is 33.72%.

In the case of `Cn1cccc1C(=O)N1CCC(c2nccn2Cc2ccncc2)CC1`, the “Percent Effect” value (30.3 µM, […]) came out at 6.64%.

Consider `CCc1nc2c(NCC3COc4cc(OC)ccc4C3)ncnc2o1` (configuration not stated), for which, for the setting “30.3 µM, […]”, the “Percent Effect” value is 60.09%.

Consider `c1ccc(Cn2cc(CNc3ncnc4c3CCNCC4)cn2)cc1`, for which the “Percent Effect” value (30.3 µM, […]) was 13.57%.

On to `CNC(=O)c1nc(CC(=O)Nc2cccc(C(F)(F)F)c2)no1`, for which the “Percent Effect” value (30.3 µM, […]) is -13.79%. The same measure, in the same setting: under `O=C(CCN1CCCC(CO)(CC2CC2)C1)NCc1cccc(Cl)c1` (configuration not stated) stands 10.86%. The same measure, in the same setting: under `Cc1ccc(C(=O)N2CCC3(CCC(=O)N(CC(N)=O)C3)CC2)cc1` stands -8.473%. `COc1ccccc1-c1ccccc1CC1(C(=O)O)CCNCC1`: the “Percent Effect” value (30.3 µM, […]) is -31.14%. The same measure, in the same setting: as for `N#Cc1cnc2cc(F)cc(F)c2c1NC1CCN(CC(N)=O)CC1`, the figure is 21.49%; as for `COc1cccc(Nc2nc(N3CCCC3)nc3c2CNCC3)c1.Cl`, 98.87%; as for `CCOc1cc(C(=O)N2CCN(CC)CC2)cc2occc12`, -20.1%. On to `CNc1cncc(C2CCCN2C(=O)CCn2ccnc2)n1` (configuration not stated), for which the “Percent Effect” value (30.3 µM, […]) was found to be 1.152%.

Take `CO[C@H]1[C@@H]2CC[C@H]1CN(c1nc(C)nc3sccc13)C2`: for the setting “30.3 µM, […]”, the “Percent Effect” value amounted to 56.76%. Still for that read-out and setting: under `N#Cc1cccc(C(=O)N2C[C@H]3CC[C@@H]2CN(C(=O)C2CCC2)C3)c1` stands 15.5%.

In the case of `O=C(NCCn1nc2ccccn2c1=O)c1sccc1-c1ccccc1`, the “Percent Effect” value (30 µM) is recorded as 25.6%.

As to `Cc1nc(CNCc2cccc(OC34CCCN(CC3)C4)c2)n[nH]1` (configuration not stated), the “Percent Effect” value (30.3 µM, […]) is reported as 36.42%.

Consider `COc1ccc(OC)c(Nc2nc3c(C)nn(C)c3c(=O)n2C)c1`, for which the “Percent Effect” value (30.3 µM, […]) came out at 46.31%. Same read-out and setting: under `c1ccc(OCCCNCc2cccs2)nc1` stands 58.66%. Still for that read-out and setting: as for `CS(=O)(=O)N1C[C@H]2N(c3ncccn3)CCC[C@@]2(C(=O)NCC2CC2)C1`, the figure is 51.67%.

Consider `O=C(O)C(F)(F)F.O=C(O)C(F)(F)F.O=C1NC2(CCN(Cc3cccs3)CC2)CC1c1ccncc1` (configuration not stated), for which, under “30.3 µM, […]”, the “Percent Effect” value was found to be 15.69%. Same read-out and setting: as for `O=C(O)C(F)(F)F.O=S(=O)(c1ccccc1)N1CCC2(CCCN2Cc2cccc(Cl)c2)C1` (configuration not stated), the figure is 27.63%. On the same count and under the same terms, as for `CCN(CCSc1ccccc1)C(=O)c1cn([C@H]2CC[C@@H](N)CC2)nn1`, the figure is 13.68%; as for `CNC(=O)c1cc2c(nc1NCC1CC1)CCNCC2`, -29.9%; as for `COCCc1noc(C2CCN(S(=O)(=O)c3cccs3)CC2)n1`, 57.18%. Turning to `Cc1ccnc(N2CCC(NCCOc3ccccc3)CC2)n1`, the “Percent Effect” value (30.3 µM, […]) is recorded as 18.71%.

For the compound `OC(CNCCn1cccn1)c1cccc(Br)c1` (configuration not stated), the “Percent Effect” value (30 µM) was 1.273%. In the case of `CSc1nc2cc(C)n(CC(=O)N3CCCC3)c2c(=O)n1CC(C)C`, for the setting “30.3 µM, […]”, the “Percent Effect” value is listed as 6.672%.

On to `Cl.O=C(Nc1cc(C(F)(F)F)c[nH]c1=O)C1CCCCN1` (configuration not stated), for which the “Percent Effect” value (30.3 µM, […]) worked out at 10.48%. For `Cc1nc(S(=O)(=O)CCn2cccn2)n(C2CCCCC2)c1C`, for the setting “30.3 µM, […]”, the “Percent Effect” value turned out to be 21.76%.
